Calls of active or inactive are those of the source. How the source made its calls: active means hit-call score of the fitted dose curve at least 0.9, where 1 is the maximum; inactive means score below 0.9.
assay: IUF_NPC1_viability_72hr: Viability Assessment at 72 hours in the Leibniz Research Institute for Environmental Medicine (IUF) Neural Progenitor Cell Proliferation Assay (NPC1) (AID 2284209)
Protocol: IUF_NPC1 is a cell-based, multiplexed assay that uses hNPC, a human primary neural progenitor cells, with measurements taken at 72 hours after chemical dosing in a 96-well plate. Human neural progenitor cells (hNPC) are generated from human fetal brain cortex at gestational week (GW) 16-19. Grown in suspension culture and under proliferative conditions (proliferation media and growth factors), these cells represent neural progenitor cell proliferation. In the NPC1 assay, hNPC's are exposed to the test compound for 72h. Cell proliferation is assessed as an increase in sphere area using automated phase contrast imaging and as incorporation of Bromodeoxyuridine (BrdU) during DNA synthesis using a luminescence-based cell proliferation ELISA. In parallel, the cell viability is assessed using an alamar blue viability assay and the cytotoxicity using a lactate dehydrogenase dependent membrane integrity assay.IUF_NPC1_viability_72hr is one of 4 assay components measured from the IUF_NPC1 assay. It is designed to measure cell viability assessed as mitochondria-dependent reduction of resazurin to resorufin using the alamar blue cell viability assay. Viability is measured as a fluorescence signal (relative fluorescence unit) in a multiplate reader. Data from the IUF_NPC1_viability component was analyzed at the endpoint IUF_NPC1_viability in the positive analysis fitting direction relative to DMSO as the negative control and baseline of activity. Using a type of viability reporter, gain or loss-of-signal activity can be used to understand viability effects.
After the cell expansion period, the cells are cultured for up to four weeks in which they are passaged every week. Between one to three days after passaging, depending on the size chosen for passaging, spheres at a size of 0.3 mm are used in the assay. For the assessment of neural progenitor cell proliferation, the spheres are plated in poly-Hema coated 96-well U-bottom plates filled with proliferation medium containing growth factors (EGF and FGF). One 0.25 - 0.35 mm big sphere is plated in the middle of each well. Within 3 days NPCs proliferate and grow in size. Cultivation during the test method is performed at 37C and 5% CO2 at a pH of 7.2-7.6. As a positive control, spheres are cultivated in the absence of growth factors (EGF and FGF), which dramatically reduces proliferation. Exposure starts on the plating day (day 0) and is continued over three days, without chemical renewal, until the experiment is terminated. The assay is terminated by the assessment of cell viability, cytotoxicity, and proliferation by BrdU. All endpoints are generated from the same experimental run and from each well/sphere in the 96-well plate.

Q: For COC(=O)Nc1nc2ccccc2[nH]1, which outcome is on record?
A: inactive

Q: Which outcome does the source give for [O-][Cl+]O here?
A: inactive

Q: Which outcome does the source give for CNC(=O)Oc1cccc2c1OC(C)(C)C2 here?
A: inactive

Q: With CC(C)(C)C(O)(CCc1ccc(Cl)cc1)Cn1cncn1 (stereo not given) as the compound, how does the AC50 read?
A: 439 nM (active)

Q: With COP(=S)(OC)SCN1C(=O)c2ccccc2C1=O as the compound, how does the outcome read?
A: inactive

Q: For CCC[CH2][Sn]([Cl])([CH2]CCC)[CH2]CCC, which AC50 is on record?
A: 535 nM (active)

Q: With O=P(OCCCl)(OCCCl)OCCCl as the compound, how does the outcome read?
A: inactive

Q: For OCCOCCO, which outcome is on record?
A: inactive

Q: For CC(C)COC(=O)c1ccccc1C(=O)OCC(C)C, which outcome is on record?
A: inactive

Q: With CCCCOC(=O)c1ccccc1C(=O)OCc1ccccc1 as the compound, how does the outcome read?
A: inactive
